Source: PubChem BioAssay (several laboratories)
An excerpt weighted towards active compounds, which were near 2.9% of everything screened.
Mtb hypoxia rep = Mtb hypoxia fluorescent reporter inhibition. AID 1159583. 300,000 tested, 0.1% active. fluorescence inhibition, % (test concentration not listed). M. tuberculosis hypoxia-regulated fluorescent reporter, fluorescence; in the data active = fluorescence inhibition mostly above about 23%, no sharp cut-off; inactive = mostly below about 17%
Mtb BioA inh = inhibitors of Mycobacterium tuberculosis BioA enzyme; purified M. tuberculosis BioA enzyme, plate reader; inhibition, % at 9.99 µM; 360,000 tested, 0.096% active; in the data active = inhibition above about 40%
Mtb FBA inh = inhibits M. tuberculosis FBA enzyme; P9WQA3; purified M. tuberculosis FBA, fluorescence read-out; inhibition, % at 1 µM; 360,000 tested, 2.3% active; AID 588726;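 note: 0% = vehicle and 100% = reference inhibitor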
Target sequence (P9WQA3 whole entry, looked up): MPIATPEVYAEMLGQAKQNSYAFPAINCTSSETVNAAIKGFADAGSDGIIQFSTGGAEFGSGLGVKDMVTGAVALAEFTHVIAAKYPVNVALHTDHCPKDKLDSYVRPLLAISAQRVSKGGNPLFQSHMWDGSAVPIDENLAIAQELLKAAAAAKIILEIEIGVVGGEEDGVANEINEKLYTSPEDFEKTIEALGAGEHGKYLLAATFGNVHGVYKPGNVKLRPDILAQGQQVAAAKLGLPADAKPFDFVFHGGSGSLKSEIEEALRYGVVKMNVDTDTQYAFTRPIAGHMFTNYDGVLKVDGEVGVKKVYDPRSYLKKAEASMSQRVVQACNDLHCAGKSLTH
GDH-TPI counter-1 = GDH-TPI coupled enzyme inhibition counter-screen; 360,000 tested, 1.2% active; inhibition, % at 4.8 µM; GDH-TPI coupled enzyme counterscreen, NADH absorbance; AID 588335; in the data active = inhibition above about 30%;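 note: 0% = DMSO wells and 100% = wells lacking the enzyme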
FadD28 binding = blocks FadD28 binding to the bisubstrate probe | fluorescence polarization | inhibition, % at 12.5 µM | 360,000 tested, 0.22% active; in the data active = inhibition above about 8.5%, passing the limit was not always enough
Mtb FBA inh conf = Mtb FBA inhibition, confirmed; shares compounds with Mtb FBA inh; purified M. tuberculosis FBA, fluorescence read-out; inhibition, % at 1 µM; 5,600 tested, 78% active;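 note: 0% = vehicle wells and 100% = reference inhibitor wells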
GDH-TPI counter-2 = inhibits GDH-TPI coupling enzymes, flagging Mtb FBA hits; shares compounds with Mtb FBA inh; GDH-TPI coupled enzyme counterscreen, fluorescence; inhibition, % at 1 µM; 5,600 tested, 81% active; AID 652141; in the data active = inhibition above about 10%
GDH-TPI DR = inhibits GDH-TPI coupling enzymes in dose response. IC50, µM. 170 tested, 79% active. shares compounds with Mtb FBA inh. GDH-TPI coupled enzyme assay, fluorescence, artifact counterscreen. AID 652145; call rule not given here
An asterisk follows results filed as active; . = no result given; + = active, no number. Cut-off read from the data, not from the text of the source, unless noted: active = inhibition above about 27%; inactive = the rest.

SMILES	Mtb hypoxia rep	Mtb BioA inh	Mtb FBA inh	GDH-TPI counter-1	FadD28 binding	Mtb FBA inh conf	GDH-TPI counter-2	others
Cn1c(N)c(S(=O)(=O)c2ccc(Br)cc2)c2nc3ccccc3nc21	4.0	-1.4	106.8*	28.6	-1.7	18.7	18.2*
O=C(O)c1ccc(NN=Cc2ccncc2)cc1	3.2	.	.	.	.	.	.
Cc1nn2c(=O)c(NC(=O)c3ccc(Cl)cc3)cnc2s1	3.8	-0.3	65.0*	6.9	-0.9	43.8*	28.4*
CCS(=O)(=O)Nc1ccc2c(c1)C(=O)N(C)C[C@@H](OC)[C@H](C)CN(CC1CCCCC1)[C@@H](C)CO2	.	8.2	.	.	.	.	.
Fc1ccc(/C=C\c2nccc3c2[nH]c2ccccc23)cc1	2.6	1.3	74.1*	2.4	-5.5	18.8	19.9*
NC(=O)C1CCN(C(=O)COc2ccc3c4c(c(=O)oc3c2)CCCC4)CC1	.	4.2	78.7*	23.5	-2.4	166.3*	135.6*
C[C@H](CO)N1C[C@H](C)[C@@H](CN(C)S(C)(=O)=O)OCCCC[C@H](C)Oc2ccc(NC(=O)c3ccncc3)cc2C1=O	.	0.7	.	.	.	.	.
Cc1ccc(Cl)cc1NC(=O)CCCN1C(=O)c2cccnc2C1=O	.	.	0.8	-3.1	-0.1	.	.
O=C(CSc1nc2ccccc2o1)c1cc2ccccc2oc1=O	.	-0.5	54.7*	12.4	-2.5	10.5	2.0	GDH-TPI DR=>10
NS(=O)(=O)c1ccc(CCNC(=O)c2cc(-c3ccco3)nc3ccccc23)cc1	1.2	0.4	77.1*	18.6	-2.6	75.1*	72.8*
Cc1c(CN2CCCCC2C)c(=O)n(-c2ccccc2)n1C (stereo not drawn)	1.9	-0.1	1.9	0.5	-0.6	.	.
CCc1cc(=O)oc2cc(C)cc(OCC(C)=O)c12	-4.2	0.9	77.1*	11.8	-1.2	56.1*	46.4*
N#C[C@@H]1[C@H](c2ccc(C3=CCCCC3)cc2)[C@@H](CO)N1C(=O)Cc1ccncc1	.	1.3	.	.	.	.	.
Cc1cc(=O)n2cccc(O)c2n1	11.7	.	74.8*	5.7	0.8	+	+
CCC(=O)Nc1ccc2c(c1)C(=O)N(C)C[C@H](OC)[C@@H](C)CN(CC1CC1)[C@H](C)CO2	.	1.1	.	.	.	.	.
CCCN(C)C[C@H]1Oc2cc(-c3ccccc3OC)ccc2S(=O)(=O)N([C@@H](C)CO)C[C@H]1C	.	-1.3	.	.	.	.	.
NS(=O)(=O)c1ccc(NC(=O)COC(=O)COc2ccc3ccccc3c2)cc1	2.3	-0.7	42.3*	5.0	-3.3	55.5*	37.4*
Cn1c2ccccc2c(=O)c2ccc(C#CC3(N)CCCCC3)cc21	7.3	0.9	92.4*	2.6	-9.2	35.1*	18.9*
Cc1ccc2nc(-c3ccc(NC(=O)CCS(=O)(=O)c4ccccc4)cc3)sc2c1	7.5	.	44.5*	3.1	-3.0	-5.7	-6.1
CNC(=O)C[C@H]1CC[C@H]2[C@@H](COC[C@@H](O)CN2Cc2ccccc2F)O1	.	-2.3	.	.	.	.	.
CC1CCCCN1Cc1c(O)ccc2c(=O)c(-c3ccc(Br)cc3)coc12 (stereo not drawn)	6.3	.	41.6*	16.2	-0.1	+	163.9*
O=C(NCCc1ccccc1)c1cnc2ccccn2c1=O	-12.9	-0.9	105.2*	29.6	-3.3	113.0*	88.2*
Cc1cc(C=NNC(=O)c2ccncc2)c(C)n1-c1cccc(C(F)(F)F)c1	24.8	.	.	.	.	.	.
CCCCCCNC(=O)c1cc(-c2ccco2)nc2ccccc12	-5.4	0.6	23.8	5.3	1.0	.	.
CC1CC2C3CC(F)C4=CC(=O)C=C[C@]4(C)[C@@]3(F)C(O)C[C@]2(C)[C@@]1(O)C(=O)CO (stereo partly drawn)	0.2	.	.	.	.	.	.
SMILES	Mtb hypoxia rep	Mtb BioA inh	Mtb FBA inh	GDH-TPI counter-1	FadD28 binding	Mtb FBA inh conf	GDH-TPI counter-2	others
O=c1c(-c2ccc(O)cc2)coc2cc(O)ccc12	-2.9	0.3	24.3	15.0	-2.1	.	.
COc1cc(/C=C2/SC(=S)N(CC(=O)O)C2=O)ccc1OC(=O)c1cccs1	7.3	.	-1.3	6.0	3.3	.	.
COc1ccccc1N1C(=O)NC(=O)/C(=C/c2ccc3c4c(cccc24)CC3)C1=O	5.6	-4.1	37.7*	18.0	1.3	17.5	-6.0	GDH-TPI DR=3.89*
Cn1cnc(S(=O)(=O)N2CCCCN3[C@@H](CO)[C@H](c4ccc(C5=CCCC5)cc4)[C@@H]3C2)c1	.	-1.6	.	.	.	.	.
CC(=O)C(C)Oc1ccc2c3c(c(=O)oc2c1)CCCC3 (stereo not drawn)	7.4	10.3	39.8*	6.2	-1.0	+	145.7*
COc1cccc(-c2c(-c3cc(OC)cc(OC)c3)n(C)c3ccc(-c4cccc5[nH]ccc45)cc23)c1	7.8	-1.2	54.1*	25.2	-2.1	+	+
COc1cc(C=NN(C)C)cc(Br)c1O	3.5	.	.	.	.	.	.
O=C(N[C@H]1CC[C@@H](CCNS(=O)(=O)c2ccc(F)cc2)O[C@H]1CO)c1ccccn1	.	-1.4	.	.	.	.	.
CCc1cc2c3c(c(=O)oc2cc1OCC(=O)OC)CCCC3	11.8	1.3	53.7*	7.1	-5.9	47.7*	31.1*
O=C(C1CCCC1)N1CCCCN2[C@H](CO)[C@H](c3ccc(C#CC4(O)CCCC4)cc3)[C@H]2C1	.	-4.2	.	.	.	.	.
C[C@H]1CN([C@@H](C)CO)S(=O)(=O)c2ccc(C3=CCCCC3)cc2O[C@@H]1CN(C)C(=O)C1CC1	.	6.4	.	.	.	.	.
CCC1CCCN1Cn1cnc2c([nH]c3ccc(C)cc32)c1=O (stereo not drawn)	-2.0	-2.3	40.6*	11.1	-3.7	+	+
COC(=O)c1cnn2c3c(c(C)nc12)CCCC3	4.1	0.6	74.3*	2.4	-1.6	130.2*	106.9*
CC1=CC(c2ccc(Cl)cc2)n2nc(NS(=O)(=O)c3ccc(C)cc3)nc2N1 (stereo not drawn)	-5.7	2.5	80.3*	12.2	0.0	67.9*	63.4*
O=C(COC(=O)[C@@H]1CCCN1C(=O)c1cccs1)NCCc1ccccc1	11.8	-0.8	27.5*	-0.3	0.7	-1.2	-0.6
CCOC(CCNC(=O)c1cn(CCOC)c(=O)c2c1c1ccccc1n2C)OCC	-3.0	-1.4	29.8*	5.2	-2.3	77.2*	65.8*
CC(CC(=O)Nc1cccc(Cl)c1Cl)=NNC(=O)C(=O)NC1CCCCC1	2.7	.	.	.	.	.	.
